From PubChem BioAssay AID2549 (National Center for Advancing Translational Sciences (NCATS), 2010)
Where “and” joins values, the source holds several entries; their conditions need not be identical. Identical values can stand only once. Hit rate of the full screen: of about 240,000 compounds, about 1,300 (0.54%) were called active. Another 1% or so got no clear call; they are omitted. Calls follow the shape of the dose curve; as a rule, active = well fitted inhibition curve with a large enough effect; inconclusive = small, poorly fitted or top-dose-only effect; inactive = flat fitted curve, though single readings scatter. The entries come from a sample that favours actives as a whole. Entries that show only a call come without a potency. The source holds several records for some structures; these can differ, active in one and inactive in another.

target: ATP-dependent DNA helicase Q1 (Homo sapiens) (UniProt P46063); assay: qHTS Assay for Inhibitors of RecQ-Like Dna Helicase 1 (RECQ1); details: RECQ1 DNA unwinding, red fluorescence kinetic read; series mostly up to 57.3 µM; also: nearly all actives have a fitted effect of over 30% in size
From the text: Survival of cells and the faithful propagation of the genome depend on elaborate mechanisms of detecting and repairing DNA damage. Treatment of advanced cancer relies on radiation therapy or chemotherapy, which kill cancer cells by causing extensive DNA damage. It is often found, that cancer cells develop resistance to therapy through enhanced activity of DNA repair functions; this has led to an increased interest in developing drugs that interfere with DNA repair, which could sensitize cancer cells to conventional therapy.
This validation qHTS assay pertains to human RECQ1, which is important in resolving abnormal DNA structures formed during replication or homologous recombination. Shutting down the expression of RECQ1 leads to chromosomal instability and higher radiation sensitivity in cultured cells.
The validation assay was a fluorescence quenching based kinetic qHTS for RECQ1 Helicase DNA unwinding. The activity was measured as ATP-dependent separation of a 20-bp DNA duplex extended by 30-nt single-stranded tails (forked duplex). The forked DNA substrate was tagged with rhodamine fluorophore (carboxytetramethyl rhodamine, TAMRA) and BHQ-2 (Black Hole Quencher 2) dark quencher. Strand separation results in an increase in the fluorescence of TAMRA (excitation 525 nm, emission 598 nm). This substrate construct operates in a red-shifted region where very few compound library members have been noted to fluoresce (PubChem AIDs 593 and 594). An additional feature of the assay is the inclusion of 2.5 ug/ml poly (dIdC), to reduce interference by compounds such as DNA intercalators, a major source of false inhibitors.
Opher Gileadi, Structural Genomics Consortium, University of Oxford
Screening Center PI: Austin, C.P.
Screening Center: NIH Chemical Genomics Center [NCGC]
Three uL of reaction buffer (25 mM Tris-HCl (pH 8.0), 5 mM NaCl, 2 mM MgCl2, 1mM DTT, 0.01% Tween- 20, and 2.5 ug/ml poly(dI-dC), including enzyme (50 nM RECQ1T1), were dispensed into a 1536-well Greiner black assay plate via solenoid-valve based nanoliter dispensers. Compounds (23 nl each in columns 5-48) and control (23 nl each in column 2 as dose-response) were transferred via a Kalypsys pintool equipped with a 1536-pin array. The plates were incubated for 15 min at room temperature, and then 1 ul of substrates (200 nM DNA and 2 mM ATP, final concentrations) was added to start the reaction. The plate was transferred into a ViewLux high-throughput CCD imager where the reaction progress was measured in a discontinuous kinetic mode (two reads spaced 2 hours apart, with intermediate room temperature incubation of the covered assay plate) by using standard red-fluorescence optics (excitation filter 525 nm, emission filter 598 nm). Enzyme-free and vehicle (DMSO) controls were included for signal normalization.
Potency is read from the fitted curve at half-maximal effect.

Sequence of ATP-dependent DNA helicase Q1 (Homo sapiens) (P46063 whole entry, looked up): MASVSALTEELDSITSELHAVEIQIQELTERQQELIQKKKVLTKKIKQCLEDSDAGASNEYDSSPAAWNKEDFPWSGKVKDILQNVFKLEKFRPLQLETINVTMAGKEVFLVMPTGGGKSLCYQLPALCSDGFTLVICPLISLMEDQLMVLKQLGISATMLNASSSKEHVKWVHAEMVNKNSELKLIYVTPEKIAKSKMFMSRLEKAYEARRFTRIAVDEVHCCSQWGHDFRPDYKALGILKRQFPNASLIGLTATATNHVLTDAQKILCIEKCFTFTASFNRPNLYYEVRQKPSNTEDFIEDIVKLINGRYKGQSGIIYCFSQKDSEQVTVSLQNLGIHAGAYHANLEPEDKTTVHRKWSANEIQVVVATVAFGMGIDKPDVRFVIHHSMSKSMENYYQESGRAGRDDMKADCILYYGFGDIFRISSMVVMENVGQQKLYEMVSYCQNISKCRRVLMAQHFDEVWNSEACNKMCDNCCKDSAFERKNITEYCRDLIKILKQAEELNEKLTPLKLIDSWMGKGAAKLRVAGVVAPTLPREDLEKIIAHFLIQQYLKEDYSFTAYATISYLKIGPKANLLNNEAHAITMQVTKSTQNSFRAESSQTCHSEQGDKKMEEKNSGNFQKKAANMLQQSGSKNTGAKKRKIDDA

**Q.** How did the Potency turn out when COc1cc(OC)c2c(C)cc(=O)oc2c1C(CCN1CCCCC1)c1ccc(N(C)C)cc1 (centres undefined) was run?
**A.** inactive

**Q.** With OCCC(O)CO (centres undefined) as the compound, how does the Potency read?
**A.** inactive

**Q.** For COc1ccc(C2/C=C\CN(Cc3ccco3)C(C)C(=O)N2Cc2ccc(F)cc2)cc1 (centres undefined), which Potency is on record?
**A.** inactive

**Q.** For COc1ccc(CNC(=O)C(Cc2ccccc2)n2cccc2)cc1 (centres undefined), which Potency is on record?
**A.** inactive

**Q.** Which Potency does the source give for Oc1ccc(N=Cc2sc3ccccc3c2Cl)cc1 here?
**A.** 8.91 µM (active)

**Q.** With O=P(O)(O)C(O)c1ccc2ccccc2c1 (centres undefined) as the compound, how does the Potency read?
**A.** inactive

**Q.** Cc1cccc(-n2nc3c(c2NC(=O)c2ccc(Br)o2)CSC3)c1C was tested. Which Potency did it give?
**A.** 35.5 µM (active)

**Q.** How did the Potency turn out when CC(C)C(NS(=O)(=O)c1ccc(-c2ccc(Br)cc2)cc1)C(=O)O (centres undefined) was run?
**A.** inactive

**Q.** For CCOC(=O)C1=NOC(Cn2cc(C(C)=O)c(=O)[nH]c2=O)C1 (centres undefined), which Potency is on record?
**A.** inactive

**Q.** O=C(NCc1ccccn1)[C@]1(C(F)(F)F)C[C@H](CCc2ccccc2)CCCO1 was tested. Which Potency did it give?
**A.** inactive

**Q.** How did the Potency turn out when O=[N+]([O-])c1ccc(N2CCSCC2)cc1O was run?
**A.** inactive

**Q.** COc1ccc(C[C@H](C(=O)O)N2C(=O)c3ccc(C(=O)O)cc3C2=O)cc1 was tested. Which Potency did it give?
**A.** inactive

**Q.** CCCN1CCC(=O)N(C(CSc2ccc(C)cc2)Cc2ccccc2)CC1 (centres undefined) was tested. Which Potency did it give?
**A.** inactive

**Q.** With O=C(CSC1=Nc2ccccc2C2=NC(CC(=O)NCc3ccco3)C(=O)N12)NCc1ccco1 (centres undefined) as the compound, how does the Potency read?
**A.** inactive

**Q.** For O=c1[nH]c(=O)c2nc3ccccc3nc2[nH]1, which Potency is on record?
**A.** inactive

**Q.** CC(=O)OCC1OC(C#Cc2ccccc2Cl)C=CC1OC(C)=O (centres undefined) was tested. Which outcome did it give?
**A.** inactive [at 11.5 µM]

**Q.** Which Potency does the source give for COC(=O)CCc1ccccc1S(=O)(=O)N(CCC(=O)OC)Cc1ccccc1 here?
**A.** inactive

**Q.** With Cc1ccc(-c2cc(C(=O)N/N=C/C=C/c3ccco3)c3ccccc3n2)cc1C as the compound, how does the Potency read?
**A.** inactive

**Q.** How did the Potency turn out when C=CCNC(=O)CSc1nc2scc(-c3ccco3)c2c(=O)n1CC=C was run?
**A.** inactive

**Q.** Which Potency does the source give for CCCC(=O)Nc1c(O)c2ccccc2[nH]c1=O here?
**A.** inactive

**Q.** Which Potency does the source give for O=C1c2cccc(OCC(=O)N3N=C(c4cccs4)CC3c3ccc(F)cc3)c2CCN1Cc1ccccc1 (centres undefined) here?
**A.** inactive

**Q.** CC1=C(/C=C/C(C)=C/C=C/C(C)=C/C=C/C=C(C)/C=C/C=C(C)/C=C/C(=O)[C@]2(C)C[C@@H](O)CC2(C)C)C(C)(C)C[C@H](O)C1 was tested. Which Potency did it give?
**A.** inactive

**Q.** Which Potency does the source give for CCOC(=O)Cn1c(=O)sc2cccc(Cl)c21 here?
**A.** inactive

**Q.** For OC(CCl)CCl, which Potency is on record?
**A.** inactive

**Q.** How did the Potency turn out when O=C(NCc1ccccn1)c1cc(Br)ccc1Cl was run?
**A.** inactive

**Q.** COCCNC(=O)Nc1ccc2nc(-c3ccco3)c(-c3ccco3)nc2c1 was tested. Which Potency did it give?
**A.** 8.91 µM (active)

**Q.** Which Potency does the source give for CCN(CC)/[N+]([O-])=N/Oc1cc(O/[N+]([O-])=N/N2CCCC2CO)c([N+](=O)[O-])cc1[N+](=O)[O-] (centres undefined) here?
**A.** inactive

**Q.** With CSc1ccccc1N1CCN(CCCCCC(=O)NC2CCCc3ccccc32)CC1 (centres undefined) as the compound, how does the Potency read?
**A.** inactive

**Q.** Which Potency does the source give for CC[C@H](C)[C@H](NC(=O)[C@H](Cc1ccc(O)cc1)NC(=O)[C@@H](NC(=O)[C@H](CCCN=C(N)N)NC(=O)[C@@H](N)CC(=O)O)C(C)C)C(=O)N[C@@H](Cc1cnc[nH]1)C(=O)N1CCC[C@H]1C(=O)N[C@@H](Cc1ccccc1)C(=O)O here?
**A.** inactive

**Q.** With Cc1cc(/C=N/NC(=O)c2cccnc2)c(C)n1CC(C)C as the compound, how does the Potency read?
**A.** inactive

**Q.** Which Potency does the source give for CC(C)=CCC[C@]1(C)[C@@H](CC=C(C)C)C[C@@]2(CC=C(C)C)C(=O)[C@]1(C(=O)C(C)C)C(=O)C(CC=C(C)C)=C2O here?
**A.** inactive

**Q.** How did the Potency turn out when CO[C@@]12[C@@H](COC(N)=O)C3=C(C(=O)C(C)=C(N)C3=O)N1C[C@@H]1N[C@@H]12 was run?
**A.** inactive

**Q.** Which Potency does the source give for CC(C)C1N=C2c3ccccc3N=C(SCC(=O)c3ccc(O)c(O)c3)N2C1=O (centres undefined) here?
**A.** 14.1 µM (active)

**Q.** For NC(=O)C1=C[C@@H](c2csc3ccccc23)C[C@@H](OCc2ccc(CO)cc2)O1, which Potency is on record?
**A.** inactive

**Q.** O=C(CSc1ccc(-c2ccco2)nn1)NCc1ccc2c(c1)OCO2 was tested. Which Potency did it give?
**A.** 28.2 µM (active)

**Q.** For O=C(NCc1ccccc1)C1=C[C@@H](C2CCCCC2)C[C@@H](OCc2ccc(CO)cc2)O1, which Potency is on record?
**A.** 15.8 µM (active)

**Q.** Cc1ccc(CNC(=O)C2(C(F)(F)F)C/C(=C\Cc3ccccc3)CCCO2)o1 (centres undefined) was tested. Which Potency did it give?
**A.** inactive

**Q.** For COc1ccc(CCNC(=O)CSc2nnc(CNC(=O)c3cccs3)o2)cc1OC, which Potency is on record?
**A.** inactive

**Q.** How did the Potency turn out when COC(OC)c1ccnc(SCc2ccccc2Cl)n1 was run?
**A.** inactive

**Q.** O=C(CSc1ncn[nH]1)NCc1ccc2c(c1)OCO2 was tested. Which Potency did it give?
**A.** inactive

**Q.** How did the Potency turn out when O=C1C(c2[nH]c3ccccc3c2O)=Nc2ccccc21 was run?
**A.** inactive and 35.5 µM (active)

**Q.** CCOc1ccccc1/C=c1\sc2nc(-c3ccco3)nn2c1=O was tested. Which Potency did it give?
**A.** inactive

**Q.** With COc1ccc(-c2ccc(C3C4C=CCCC4(C)C(=O)N3Cc3ccccc3)c(F)c2)cc1OC (centres undefined) as the compound, how does the Potency read?
**A.** inactive

**Q.** How did the Potency turn out when CCS(=O)(=O)C1=NSC2=NC(=O)/C(=C\c3cc(C)n(-c4cccc(OC)c4)c3C)C(=N)N21 was run?
**A.** inactive

**Q.** Cc1ccccc1-c1nnc(SCC(=O)NCc2ccc3c(c2)OCO3)n1C was tested. Which Potency did it give?
**A.** inactive

**Q.** For CN(c1ccccc1)c1ccc(/C=c2\s/c(=C(/C#N)C(=O)C(C)(C)C)n(Cc3ccco3)c2=O)cc1, which Potency is on record?
**A.** 17.8 µM (active)

**Q.** Cc1sc2nc(CSCC(=O)Nc3c(Cl)cccc3Cl)[nH]c(=O)c2c1C was tested. Which Potency did it give?
**A.** inactive

**Q.** How did the Potency turn out when CCOC(=O)C1=NO[C@@]2(C=C(Br)C(=O)[C@H]3O[C@H]32)C1 was run?
**A.** 28.2 µM (active)

**Q.** With O=[N+]([O-])c1ccccc1S(=O)(=O)Nc1cccc2cccnc12 as the compound, how does the Potency read?
**A.** inactive
